According to PubChem BioAssay AID1159580 (chemical genetic matrix, 2015):
Where “and” joins values, the source holds several entries; their conditions need not be identical. Equal values may be shown once. In all, about 5,500 compounds went through this assay and about 2,000 (36%) were called active. Not shown: some 18% with an inconclusive outcome. The list shows a part of the results. Unmarked numbers belong to inactive results. Rule as the data show it: active = normalized growth mostly below about 0.91 (no sharp cut-off); inconclusive = no clear call, values can overlap the other calls; inactive = mostly above about 0.92.

Assay: chemical genetic growth profiling, strain panel (AID 1159580);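 also: tested at 20 µM; growth read once vehicle control cultures reached saturation at 30 °C; 1 = growth at the plate median or of vehicle wells; lower values mean less growth of the strain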
Details: S. cerevisiae deletion strains, growth OD

Question: Which results are given for C[C@@H]1CC[C@H]2C(C)(C)C3CC12CC[C@@]3(C)O (stereo partly specified)?
Answer: normalized growth (locus YAL021C, strain ccr4, active compounds read low): 0.942; normalized growth (locus YAL026C, strain drs2, active compounds read low): 0.918; normalized growth (locus YAL030W, strain snc1, active compounds read low): 0.884 (active); normalized growth (locus YBL061C, strain skt5, active compounds read low): 0.754 (active); normalized growth (locus YBR009C, strain hhf1, active compounds read low): 0.658 (active); normalized growth (locus YBR021W, strain FUR4, active compounds read low): 0.935; normalized growth (locus YBR023C, strain chs3, active compounds read low): 0.7 (active); normalized growth (locus YBR171W, strain sec66, active compounds read low): 0.962; normalized growth (locus YBR229C, strain ROT2, active compounds read low): 1.02; normalized growth (locus YBR231C, strain swc5, active compounds read low): 0.862 (active); normalized growth (locus YBR279W, strain paf1, active compounds read low): 0.907 (active); normalized growth (locus YCL011C, strain gbp2, active compounds read low): 0.811 (active); normalized growth (locus YCL016C, strain dcc1, active compounds read low): 0.859 (active); normalized growth (locus YCL029C, strain bik1, active compounds read low): 1.01; normalized growth (locus YCL061C, strain MRC1, active compounds read low): 0.952; normalized growth (locus YCL069W, strain vba3, active compounds read low): 0.977; normalized growth (locus YCR088W, strain abp1, active compounds read low): 0.976; normalized growth (locus YDL005C, strain med2, active compounds read low): 0.848 (active); normalized growth (locus YDL035C, strain GPR1, active compounds read low): 0.979; normalized growth (locus YDL040C, strain nat1, active compounds read low): 0.952; normalized growth (locus YDL074C, strain BRE1, active compounds read low): 0.913; normalized growth (locus YDL101C, strain DUN1, active compounds read low): 0.988; normalized growth (locus YDL185W, strain tfp1, active compounds read low): 0.99; normalized growth (locus YDL192W, strain arf1, active compounds read low): 0.872 (active); normalized growth (locus YDR001C, strain nth1, active compounds read low): 1.01; normalized growth (locus YDR101C, strain arx1, active compounds read low): 0.939; normalized growth (locus YDR137W, strain rgp1, active compounds read low): 0.67 (active); normalized growth (locus YDR150W, strain NUM1, active compounds read low): 1.02; normalized growth (locus YDR159W, strain sac3, active compounds read low): 0.603 (active); normalized growth (locus YDR162C, strain NBP2, active compounds read low): 1; normalized growth (locus YDR195W, strain ref2): 0.318 (active); normalized growth (locus YDR297W, strain sur2, active compounds read low): 0.906 (active); normalized growth (locus YDR318W, strain mcm21, active compounds read low): 0.95; normalized growth (locus YDR334W, strain swr1, active compounds read low): 1; normalized growth (locus YDR335W, strain msn5, active compounds read low): 0.928; normalized growth (locus YDR388W, active compounds read low): 0.969; normalized growth (locus YDR392W, strain spt3, active compounds read low): 0.301 (active); normalized growth (locus YDR502C, strain sam2, active compounds read low): 0.924; normalized growth (locus YEL003W, strain gim4, active compounds read low): 0.848 (active); normalized growth (locus YEL037C, strain rad23, active compounds read low): 0.973; normalized growth (locus YEL061C, strain CIN8 (second series), active compounds read low): 0.875 (active); normalized growth (locus YEL061C, strain CIN8, active compounds read low): 0.917 (active); normalized growth (locus YER015W, strain faa2, active compounds read low): 0.86 (active); normalized growth (locus YER016W, strain bim1, active compounds read low): 0.904 (active); normalized growth (locus YER110C, active compounds read low): 0.984; normalized growth (locus YER111C, strain swi4, active compounds read low): 0.77 (active); normalized growth (locus YER155C, strain BEM2 (second series), active compounds read low): 0.74 (active); normalized growth (locus YER155C, strain BEM2, active compounds read low): 0.876 (active); normalized growth (locus YER167W, strain BCK2, active compounds read low): 0.948; normalized growth (locus YFR010W, strain ubp6, active compounds read low): 0.863 (active); normalized growth (locus YGL078C, strain dbp3, active compounds read low): 0.955; normalized growth (locus YGL086W, strain mad1, active compounds read low): 0.911 (active); normalized growth (locus YGL167C, strain pmr1, active compounds read low): 1.01; normalized growth (locus YGL173C, strain kem1, active compounds read low): 0.795 (active); normalized growth (locus YGL227W, strain vid30, active compounds read low): 0.969; normalized growth (locus YGL240W, strain doc1, active compounds read low): 0.805 (active); normalized growth (locus YGL248W, strain PDE1, active compounds read low): 0.968; normalized growth (locus YGL253W, strain hxk2, active compounds read low): 0.897 (active); normalized growth (locus YGR135W, strain pre9, active compounds read low): 0.922; normalized growth (locus YGR252W, strain gcn5, active compounds read low): 0.97; normalized growth (locus YHR013C, strain ard1, active compounds read low): 0.961; normalized growth (locus YHR027C, strain rpn1, active compounds read low): 0.888 (active); normalized growth (locus YHR030C, strain SLT2, active compounds read low): 0.93 and 0.993; normalized growth (locus YHR079C, strain IRE1 (second series), active compounds read low): 1.02; normalized growth (locus YHR079C, strain IRE1, active compounds read low): 0.99; normalized growth (locus YHR094C, strain hxt1, active compounds read low): 0.992; normalized growth (locus YHR129C, strain ARP1, active compounds read low): 0.968; normalized growth (locus YHR142W, strain chs7, active compounds read low): 0.605 (active); normalized growth (locus YHR200W, strain rpn10, active compounds read low): 0.941; normalized growth (locus YIL066C, strain RNR3, active compounds read low): 0.937; normalized growth (locus YIL073C, strain SPO22, active compounds read low): 0.974; normalized growth (locus YIL125W, strain kgd1, active compounds read low): 0.959; normalized growth (locus YIR030C, strain dcg1, active compounds read low): 0.987; normalized growth (locus YJL092W, strain hpr5, active compounds read low): 0.968; normalized growth (locus YJL095W, strain BCK1 (second series), active compounds read low): 0.699 (active); normalized growth (locus YJL095W, strain BCK1, active compounds read low): 0.927 and 1.01; normalized growth (locus YJL115W, strain asf1, active compounds read low): 0.996; normalized growth (locus YJL129C, strain trk1, active compounds read low): 0.859 (active); normalized growth (locus YJL134W, strain LCB3, active compounds read low): 1.01; normalized growth (locus YJL154C, strain vps35, active compounds read low): 0.983; normalized growth (locus YJL164C, strain tpk1, active compounds read low): 0.753 (active); normalized growth (locus YJL166W, strain qcr8, active compounds read low): 0.669 (active); normalized growth (locus YJL168C, strain set2, active compounds read low): 0.986; normalized growth (locus YJL187C, strain SWE1 (second series), active compounds read low): 0.986; normalized growth (locus YJL187C, strain SWE1, active compounds read low): 0.833 (active); normalized growth (locus YJR043C, strain POL32, active compounds read low): 0.97
